Assay results as given in PubChem BioAssay (NCI).
About 83,000 compounds went through this panel and 20% of them were active in at least one assay; those are over-represented in the sample as a whole.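 Single-concentration screen, 48 h exposure, 96-well plates. Endpoint: percent growth. Below 10 = active.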 Activity calls are given as the source filed them.

The compounds below were run on SR leukemia (assay: NCI-60 one-dose screen, 48 h (100 = growth as untreated, 0 = no growth, -100 = all killed)). Conditions: 10 µM unless noted.

Row | SMILES | growth
1 | CC(C)CCC[C@@H](C)[C@H]1CC[C@H]2[C@@H]3CC=C4C[C@@H](C(C(=O)O)C(=O)O)CC[C@]4(C)[C@H]3CC[C@]12C | -39.7% (active)
2 | CCN1CCN(c2cc(C(=O)Nc3nc(-c4cc(OC)c(OC)c(OC)c4)cs3)cc(C(F)(F)F)c2)CC1 | 9.19% (active)
3 | N#Cc1nn(-c2cc(=O)[nH]c3ccc(Cl)cc23)c(N)c1C#N | 0.706% (active)
4 | CN(C)CCCn1c2c(c3ncccc3c1=O)C(=O)c1ccccc1-2 | 15.2% (inactive)
5 | COc1cc(-c2nc3cc(Cl)c(Cl)cc3[nH]2)ccc1OCC(=O)N=Nc1c(O)[nH]c2ccc([N+](=O)[O-])cc12 | 23.9% (inactive)
6 | C=CC(=O)NCc1ccc(Nc2nccc(-c3ccc(N4CCCC4)c(C#N)c3)n2)cc1 | 5.13% (active)
7 | CSc1nnc(-c2cnn3c2NC(c2ccccc2)C3)n1-c1ccc(C(F)(F)F)cc1 (stereo not drawn) | 17.2% (inactive)
8 | N=C(N)c1ccc(-c2ccc(-c3ccc(Cl)cc3)s2)nc1 | 1.7% (active)
9 | O=C(OCc1ccc2c(Cl)cc(Cl)c(O)c2n1)n1cncn1 | 23.1% (inactive)
10 | Cn1ccc2c3c(ccc21)CC3=O | 108% (inactive)
11 | O=C1c2ccc3c4ccc5c6c(ccc(c7ccc(c2c37)C(=O)N1CCC[P+](c1ccccc1)(c1ccccc1)c1ccccc1)c64)C(=O)N(CCC[P+](c1ccccc1)(c1ccccc1)c1ccccc1)C5=O | 35.9% (inactive)
12 | CCn1c(=S)[nH]c2c(=O)n(C)c(=O)n(C)c21 | 110% (inactive)
13 | N#CC1=C(N)Oc2c(sc3c(F)cccc23)C1c1ccc(F)cc1 (stereo not drawn) | 30.6% (inactive)
